MazEF act – activators of E. coli MazEF toxin-antitoxin RNase | P0AE70 | FAM/BHQ RNA-DNA oligo cleavage fluorescence, 5 h | activation, % at 20 µM | 350,000 compounds, 0.32% hits | AID 504720; in the data active = activation above about 50%
Target sequence (P0AE70 whole entry, looked up): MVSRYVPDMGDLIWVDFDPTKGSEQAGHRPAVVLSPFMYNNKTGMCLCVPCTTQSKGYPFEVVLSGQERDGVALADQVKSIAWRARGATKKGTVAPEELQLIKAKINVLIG
CCHF vOTU inh-1 – CCHFV vOTU protease inhibition; Pep-AMC fluorescence; inhibition, % at 11.5 µM; 370,000 compounds, 0.55% hits; note: 0% = vehicle wells with enzyme and 100% = no enzyme wells
SARS 3CLpro inh – SARS-CoV 3CLpro protease inhibition; P0C6X7; recombinant SARS-CoV 3CLpro, quenched FRET peptide cleavage; inhibition, % at 6 µM; 290,000 compounds, 0.14% hits; AID 1706; in the data active = inhibition above about 12%
VHR inh abs – DUSP3 (human) phosphatase inhibition | P51452 | recombinant VHR phosphatase, pNPP absorbance | inhibition, % at 13.3 µM | 290,000 compounds, 0.52% hits; in the data active = inhibition above about 50%
Target sequence (P51452 whole entry, looked up): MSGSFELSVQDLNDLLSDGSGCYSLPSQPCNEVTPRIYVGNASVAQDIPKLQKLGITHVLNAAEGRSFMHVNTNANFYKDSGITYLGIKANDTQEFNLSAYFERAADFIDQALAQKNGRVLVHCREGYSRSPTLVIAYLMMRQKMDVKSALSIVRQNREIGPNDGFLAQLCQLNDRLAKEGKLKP
BJeLR viability – kills HRASV12-expressing BJeLR cells; BJeLR (HRASV12) viability, CellTiter-Glo ATP luminescence, 48 h; inhibition, % (test concentration not listed); 300,000 compounds, 0.17% hits; in the data active = inhibition above about 50%
CCHF vOTU inh-2 – CCHFV vOTU protease inhibition, confirmation | Recombinant CCHFV vOTU, Pep-AMC fluorescence | inhibition, % at 11.5 µM | 1,900 compounds, 17% hits | shares compounds with CCHF vOTU inh-1
An asterisk follows results filed as active; . = no result given. Only some compounds are listed: those with a hit (about 1.4% of all), similar ones and a draw of the others. Cut-off read from the data, not from the text of the source, unless noted: active = inhibition above about 30%; inactive = the rest.

SMILES | MazEF act | CCHF vOTU inh-1 | SARS 3CLpro inh | VHR inh abs | BJeLR viability | CCHF vOTU inh-2
CCN1CCN(c2ccc(S(=O)(=O)N3CCOCC3)cc2NC(=O)c2ccc(C(F)(F)F)cc2)CC1 | 4 | 34* | . | . | 2 | -12
CN(Cc1ccccc1)C(=O)OCc1cn(Cc2cccc(C(F)(F)F)c2)nn1 | . | 15 | . | . | . | .
Nn1cnnc1N/N=C/c1cc(Br)cc(Br)c1O | 13 | 104* | -3 | 32 | -2 | -13
CCC(COC)Oc1cc(NCc2ccccc2)c2ncn(C(C)C)c2c1 (stereo not drawn) | 6 | 70* | . | . | . | 69*
Cc1ccc2nc(NC(=O)CSCC(=O)OCC(=O)c3ccccc3)sc2c1 | 2 | 35* | 4 | -8 | -8 | -4
O=C(O)CN1C(=O)/C(=C\c2cccc(OCc3ccc(Cl)cc3)c2)SC1=S | 4 | 11 | 6 | -4 | 2 | .
COc1cccc(OC)c1C(=O)Nc1ccc(NC(=O)c2ccco2)cc1 | 10 | 2 | -6 | 25 | 1 | .
Cc1ccccc1Cn1cc(CN2[C@@H](C)COc3cc(Br)ccc3S2(=O)=O)nn1 | . | -5 | . | . | . | .
CCN(CC)c1ccc(C=Nn2c(-c3ccc(F)cc3)n[nH]c2=S)c(O)c1 | . | 24 | . | . | . | .
CCn1nc(C)cc1C(=O)N1CCCC(C(=O)c2ccc3ccccc3c2)C1 (stereo not drawn) | 7 | -16 | -3 | 21 | -7 | .
O=C(O)c1ccc(NC(=O)C2C3CCC(C3)C2C(=O)O)cc1 (stereo not drawn) | 9 | 6 | 5 | 12 | -7 | .
CS(=O)(=O)c1nc(S(=O)(=O)c2ccc(Cl)cc2)c(N2CCC(C(N)=O)CC2)s1 | 5 | 10 | 7 | -5 | -7 | .
Cc1ccc(S(=O)(=O)N2[C@@H](c3ccc(C(C)(C)C)cc3)C(C(=O)O)=CC[C@H]2c2ccc(C(C)C)cc2)cc1 | -5 | 47* | . | . | . | 15
COc1ccc(C=NNC(=O)Cc2cc(=O)[nH][nH]2)c(OC)c1 | . | 0 | . | . | . | .
CCC(C(=O)NC1CCCC1)N(C(=O)Cn1nnc(-c2ccc(C)o2)n1)c1ccccc1OC (stereo not drawn) | -2 | -6 | 1 | 11 | 5 | .
COC(=O)Cn1c(C(F)(F)F)nc2ccccc21 | 11 | 4 | -2 | -10 | 6 | .
Nc1ccc(N(CCO)CCO)cc1 | -104 | 57* | 4 | 21 | 3 | 27
Cc1cc(=O)n2c3c(c4c(cc13)c(CN(C)C)cc(=O)n4C)OC2 | 1 | 90* | . | . | . | 51*
COC(=O)C1C(O)=C(C=Nc2ccc(N)cc2)C(=O)CC1(C)C (stereo not drawn) | -2 | 40* | 0 | -2 | 1 | -4
O=S1(=O)c2ccc(N3CC[C@H](O)C3)cc2OCCCN1C1CC1 | . | 5 | . | . | . | .
Cc1ccc(Nc2cc(-n3cccn3)ncn2)c(C)c1 | 0 | 64* | 1 | 7 | -7 | -2

From PubChem
